Screens from PubChem BioAssay.
An excerpt weighted towards active compounds, which were near 3.1% of everything screened.
TR SRC2 fluor cs: counter-screen for TRb-SRC2 inhibitors: fluorescence interference; Potency, µM (highest dose often 106 µM), inactives show at the top dose fluorescence change, negative = quenching; actives 0.29% (n = 280,000); TRb/SRC2 Texas Red total fluorescence interference; active = well fitted curve in either direction with a large enough effect; inconclusive = small, poorly fitted or top-dose-only effect
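Human TRβ ligand-binding domain (0.6 uM) and Texas Red SRC2 peptide (20 nM) in Tris buffer with 1 uM T3 and 5% DMSO were incubated with pinned compound for 5 hr at ambient temperature. Total fluorescence was computed as S + 2P (555/632 nm).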
Tau fibril FP: blocks human tau fibril formation measured by polarization; K18 P301L tau heparin fibrillization, Alexa594 FP, 6 h; actives 0.39% (n = 280,000); Potency, µM (top dose mostly 57.7 µM), without a hit: at the highest dose activity, negative = inhibition, usual class: inhibitors; P10636; also: nearly all actives have a fitted effect of over 55% in size
Target sequence (P10636 561-689 P618L limits assumed): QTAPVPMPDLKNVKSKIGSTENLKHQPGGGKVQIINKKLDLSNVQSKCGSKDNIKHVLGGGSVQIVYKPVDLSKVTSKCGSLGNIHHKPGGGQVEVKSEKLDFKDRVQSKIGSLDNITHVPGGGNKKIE
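Human K18 P301L fragment (15 uM unlabeled plus 0.24 uM Alexa 594-labeled) in 100 mM sodium acetate pH 7 with compound, aggregation induced by 20 uM heparin for 6 hr at 37 C. ThT (30 uM) added for 1 hr, then Alexa 594 FP read.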
Tau fluor counter: counter-screen for tau fibril formation inhibitors; actives 0.93% (n = 280,000); AID 1463; tau K18 P301L Alexa594 fluorescence, heparin fibrillization; Potency, µM (doses to about 57.7 µM), for inactives: at the highest dose activity change, negative = decrease; also: nearly all actives have a fitted effect of over 55% in size
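Human K18 P301L tau (15 uM unlabeled plus 0.24 uM Alexa 594-labeled, final) in 100 mM sodium acetate pH 7 was mixed with compound and 20 uM heparin and incubated 6 hr at 37 C.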
GoLoco inh red: RGS12 GoLoco-Gai1 interaction inhibition. Gai1:RGS12 GoLoco peptide FP, rhodamine, 10 min. AID 880. Potency, µM (highest dose often 61.6 µM), without a hit: top-dose activity, negative = inhibition, hits mostly inhibitors. actives 0.44% (n = 230,000); active = well fitted inhibition curve with a large enough effect, not every such curve was filed as active; inactive = no such curve, though single readings can be large or run the other way; also: nearly all actives have a fitted effect of over 30% in size
Target sequence (P63096 whole entry, looked up): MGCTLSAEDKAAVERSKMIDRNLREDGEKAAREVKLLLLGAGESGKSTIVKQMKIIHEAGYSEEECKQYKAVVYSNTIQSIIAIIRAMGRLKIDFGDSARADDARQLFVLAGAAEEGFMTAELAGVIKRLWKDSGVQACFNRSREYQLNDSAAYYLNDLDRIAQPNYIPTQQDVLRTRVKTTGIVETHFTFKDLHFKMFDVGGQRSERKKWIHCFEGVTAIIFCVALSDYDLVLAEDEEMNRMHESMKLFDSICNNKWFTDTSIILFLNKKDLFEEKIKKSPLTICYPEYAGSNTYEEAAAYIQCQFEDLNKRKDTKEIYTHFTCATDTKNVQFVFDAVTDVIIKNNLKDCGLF
Tau fibril ThT: tau fibrillization inhibition (ThT binding). P10636. recombinant tau K18 P301L (four-repeat tau fragment), heparin-induced fibrillization, ThT fluorescence. Potency, µM (highest dose often 57.4 µM), for the others: at the top dose activity, negative = inhibition, most hits filed as inhibitors. actives 2.1% (n = 270,000). AID 1460; also: nearly all actives have a fitted effect of over 55% in size
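In this qHTS, human K18 P301L tau is incubated with compound and heparin for 6 hr at 37 C, and Thioflavin T fluorescence then reports fibril load.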
TRb-SRC2 inh: inhibitors of human thyroid hormone receptor beta-SRC2 interaction | P10828 | TRbeta-SRC2 peptide binding, fluorescence polarization; receptor liganded with 1 µM T3 | Potency, µM (top dose mostly 106 µM), for inactives: at the highest dose activity change, negative = inhibition, actives largely listed as inhibitors | actives 0.065% (n = 280,000) | AID 1469;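 also: plate controls were bound peptide for no effect and peptide without receptor for full effect; nearly all actives have a fitted effect of over 50% in size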
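TRb LBD 0.6 uM + Texas Red SRC2 peptide 20 nM, 1 uM T3, Tris buffer w/ 5% DMSO; compound pinned, 5 h RT; FP read ex 555/em 632; normalized to unbound and bound controls.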
Starred values were filed as active, the others as inactive; u = inconclusive; x = not tested or not shown; [ ] = another dose, or the depositor's remark. Unless noted, calls follow the shape of the dose curve; as a rule, active = well fitted curve in the direction sought with a large enough effect; inconclusive = small, poorly fitted or top-dose-only effect, or another doubt; inactive = no such curve, though single readings can be large; an effect the other way counts as inactive or inconclusive. Unless noted, % is scaled to controls: 0 for no effect and ±100 for the full control effect; potency is read from the fitted curve at half-maximal effect.

SMILES | TR SRC2 fluor cs | Tau fibril FP | Tau fluor counter | GoLoco inh red | Tau fibril ThT | TRb-SRC2 inh
CC(=O)[C@@H]1[C@@H](C(=O)c2ccc(C)cc2)[C@]2(C(=O)Nc3ccccc32)[C@H]2C=Cc3cc(F)ccc3N12 | -0.1% | u | u | 15.5% | 14.1µM* | -1.1%
O=C(NCCn1cc(SCc2ccc(F)cc2)c2ccccc21)c1cccs1 | -20.0% | -4.9% | 7.94µM*[quencher] | x | u | 4.9%
CC1=Nc2ccccc2/C1=C\c1sc(Nc2ccc(C)cc2)nc1O | -6.4% | u | 11.2µM*[quencher] | 65.8% | 7.94µM* | 4.1%
COC(=O)c1c(-c2cccs2)csc1NC(=O)c1cc(OC)cc(OC)c1 | 2.6% | u | -28.5% | x | u | 1.6%
COc1ccc(/C=N/NC(=O)c2cccc([N+](=O)[O-])c2)cc1OC(=O)c1ccc(C)cc1 | -0.5% | -0.7% | u | -3.6% | -10.8% | 7.9%
O=c1cc2oc3cc(O)c(O)cc3c(-c3ccccc3O)c-2cc1O | 39.8µM*[fluorescent] | 12.6µM* | u | 7.94µM* | 2.51µM* | 17.8µM*
Cc1ccc(-c2nc(CN(C)Cc3cccc4cnccc34)c(C)o2)s1 | -2.1% | 1.6% | 3.6% | 3.3% | -14.4% | -5.3%
Cc1ccc(C)c2[nH]c(=O)c(C(c3nnnn3Cc3ccco3)N3CCc4ccccc4C3)cc12 (centres undefined) | -1.7% | u | -18.2% | 12.0% | 31.6µM* | u
CN=c1scc(C)n1/N=C/c1cc(Br)c(O)c(OC)c1 | -4.3% | 5.9% | u | -5.3% | 12.6µM* | 10.2%
COc1cc([N+](=O)[O-])cc(/C=N/NC(=O)Cn2nc(C)cc2C)c1O | -1.3% | 6.7% | 7.2% | 4.2% | u | -0.6%
COc1cc(/C=C2\SC(=S)N(N(C)c3ccccc3)C2=O)ccc1O | 21.4% | -4.2% | 25.1µM*[quencher] | 209.5% | 25.1µM* | u
CCc1cccc2c(C(=O)CSc3nncn3-c3ccc(OC)cc3)c[nH]c12 | -2.4% | -3.3% | u | -1.4% | -14.9% | 0.6%
CCc1cccc2c(C#N)cn(CCOc3ccccc3OC)c12 | -4.1% | -2.2% | -16.0% | 4.0% | -13.6% | 5.0%
Oc1cccc(/C=N/NC(=S)Nc2cccnc2)c1O | -8.0% | 8.6% | 4.7% | -12.4% | 4.1% | 3.0%
Cc1cc[n+](-c2[nH]c(=O)sc2/C=N/NC([S-])=Nc2ccccc2)cc1 | -2.1% | -9.6% | -26.6% | 8.9% | u | -13.0%
O=C1/C(=C/c2cccnc2)CCc2c1[nH]c1ccccc21 | -1.8% | -0.8% | -23.4% | 22.9% | 7.08µM* | -4.4%
Cc1ncoc1C(=O)N1CCCC(CCC(=O)NCc2ccccc2F)C1 (centres undefined) | 0.2% | -4.0% | -12.0% | 11.8% | -12.8% | 3.1%
COc1ccc(OCC(=O)Nc2cccc(-c3nc4ccccc4[nH]3)c2)cc1 | -0.9% | u | 20µM*[quencher] | 15.6% | u | 1.3%
Cc1ccc(S(=O)(=O)Nc2ccccc2C(=O)OC(C)C(=O)Nc2ccc3ccccc3c2)cc1[N+](=O)[O-] (centres undefined) | -1.1% | -2.8% | 7.3% | -12.4% | 8.5% | 3.0%
CCN(CC)c1ccc(/C=N/NC(=O)Cc2cccs2)c(O)c1 | 1.6% | 13.2% | 12.6µM*[quencher] | -10.4% | u | 2.0%
CN(C)S(=O)(=O)c1cccc(NC(=S)N/N=C/c2cc(Br)ccc2O)c1 | -8.5% | u | 7.94µM*[quencher] | 3.8% | u | 3.6%
Nc1ccc(C(=O)NCC(=O)O)cc1 | -2.4% | u | u | 7.7% | 31.6µM* | 10.6%
CCn1c(CSc2nnc(-c3cccnc3)n2-c2ccccc2C)nc2cc(C(=O)O)ccc21 | 39.8µM*[fluorescent] | u | 14.3% | 3.16µM* | u | 11.2µM*
O=C(CCC1CC(=O)Nc2ccccc21)NCc1ccc(F)cc1 (centres undefined) | -0.7% | -1.0% | -8.3% | 1.6% | -2.3% | 4.0%
Oc1ccccc1C1Nc2cccc3cccc(c23)N1 | -2.2% | 6.3% | 11.2% | -5.6% | 7.0% | 0.8%
SMILES | TR SRC2 fluor cs | Tau fibril FP | Tau fluor counter | GoLoco inh red | Tau fibril ThT | TRb-SRC2 inh
O=[N+]([O-])/C(C(Cl)=C(Cl)Cl)=C(/Sc1ccccc1)N1CCCCC1 | -3.3% | u | -26.6% | 3.9% | 22.4µM* | 4.7%
O=[N+]([O-])c1cc2c(cc1/C=N\NS(=O)(=O)c1ccccc1)OCO2 | -7.9% | u | -18.9% | 4.7% | u | -6.9%
O=[N+]([O-])c1ccc(O)c(/C=N/n2cnc3ccccc32)c1 | -8.0% | 5.3% | -18.9% | -3.5% | u | 3.6%
COc1ccc(C(=O)CSc2nnc(-c3ccco3)c(-c3ccco3)n2)cc1 | -24.6% | u | u | -7.1% | 14.1µM* | 0.8%
O/N=C(\c1ccc(Cl)cc1Cl)c1ncc(C(F)(F)F)cc1Cl | 1.2% | -13.7% | u | 12.3% | u | -0.1%
O=C(CN1CCN(C(=O)N2CCCCC2)CC1)Nc1ccc(F)cc1 | 1.7% | 5.3% | 4.1% | -5.3% | -7.0% | 2.4%
Cc1cccc(C)c1Nc1nnc(SCc2nc3ccccc3s2)s1 | 7.6% | 7.6% | -13.4% | 39.6% | u | 1.5%
CC(=O)N[C@@H](CSC/C=C(\C)CC/C=C(\C)CC/C=C(\C)CCC=C(C)C)C(=O)O | -1.9% | 1.9% | u | -2.2% | u | 1.1%
CC(C)C=O | -3.0% | x | x | 8.6% | x | 1.1%
CCn1c2ccccc2c2nnc(SCC(=O)c3c(N)n(C)c(=O)n(C)c3=O)nc21 | 0.3% | -0.7% | -2.9% | 29.5% | -10.0% | -8.6%
O=Cc1sc(=O)n(Cc2cccc(C(=O)O)c2)c1Cl | -1.5% | 10µM* | -8.8% | -20.1% | 12.6µM* | 0.4%
O=C(CSc1nnc(-c2ccco2)c(-c2ccco2)n1)Nc1ccccc1 | 44.7µM*[quencher] | u | u | 6.4% | 7.94µM* | -6.0%
COc1ccc2c(c1)Sc1ccccc1N2CCN(C)C | 0.9% | 2.3% | -5.2% | -7.0% | -4.8% | 5.2%
O=C(CSc1nccn1-c1ncc(C(F)(F)F)cc1Cl)c1ccc(Cl)cc1 | 1.3% | u | -15.0% | -7.1% | 17.8µM* | 2.2%
CCOc1ccc2noc3c2c1C(=O)c1ccccc1-3 | u | u | u | -14.9% | u | 50.1µM*
COc1ccc(/C=C/C(=O)c2ccccn2)cc1 | 1.7% | -14.6% | -21.6% | -9.7% | 20µM* | -4.5%
COc1ccccc1CC(=O)Nc1cccc(F)c1 | -0.4% | 3.7% | -3.3% | -0.9% | 0.7% | -7.1%
O=C(NCC1COc2ccccc2O1)c1cn(Cc2ccc(F)cc2)nn1 (centres undefined) | -9.5% | -6.7% | -11.5% | 12.7% | -12.9% | 1.3%
